Screening results from PubChem.
A selection: hits, their analogues and other compounds. The true share with any hit is near 9%.
BAZ2B inh – qHTS Assay for Inhibitors of BAZ2B. AID 504333, 2011. AlphaScreen BAZ2B-H3K14Ac peptide displacement. Bromodomain adjacent to zinc finger domain protein 2B (Homo sapiens), Q9UIF8. actives 4.4% (n = 360,000). Potency, µM (series often up to 114 µM), inactives show at the highest dose activity change, negative = inhibition, usual class: inhibitors; also: % is scaled to controls: 0 for no effect and ±100 for the full control effect; nearly all actives have a fitted effect of over 60% in size
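BAZ2B 50 nM plus b-H3(5-23)K14Ac 50 nM, PBS pH 7.4/0.01% Tween-20, 30 min RT; compound added (max 110 uM), 30 min RT; streptavidin donor/Ni-chelate acceptor beads 10 ug/mL final, 20 min dark; AlphaScreen read.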
HP1b chromo inh – HTS for Inhibitors of HP1-beta Chromodomain Interactions with Methylated Histone Tails | AID 540317, 2011 | AlphaScreen HP1-beta / biotin-H3K9me3 peptide binding | Chromobox protein homolog 1 (Homo sapiens), P83916 | actives 0.56% (n = 390,000) | Potency, µM (series often up to 114 µM), inactives show at the top dose activity change, negative = inhibition, hits mostly inhibitors; also: nearly all actives have a fitted effect of over 70% in size
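AlphaScreen: HP1-beta (50 nM) preformed 30 min with biotin-H3(1-18)K9me3 peptide (50 nM) in PBS pH 7.4, 0.01% Tween-20. Compound added for 30 min at RT, then streptavidin donor/nickel chelate acceptor beads (10 ug/mL) for 30 min.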
JMJD2A Tudor – qHTS Assay for Inhibitors of JMJD2A-Tudor Domain. Lysine-specific demethylase 4A (Homo sapiens), O75164. AlphaScreen JMJD2A-Tudor / H3K4me3 peptide binding. Potency, µM (titrated, usually from 114 µM), for the others: at the highest dose activity change, negative = inhibition, actives largely listed as inhibitors. actives 4.4% (n = 390,000); also: % is scaled to controls: 0 for no effect and ±100 for the full control effect; nearly all actives have a fitted effect of over 50% in size
PLK1 PBD block – qHTS for Inhibitors of PLK1-PDB (polo-like kinase 1 - polo-box domain): Primary Screen; Serine/threonine-protein kinase PLK1 (Homo sapiens), P53350; Plk1 PBD binding of FITC phosphopeptide, fluorescence polarization; Potency, µM, for inactives: max response, negative = inhibition, hits mostly inhibitors; actives 2.8% (n = 360,000); AID 720504, 2013; also: series mostly up to about 57 µM; % is scaled to controls: 0 for no effect and ±100 for the full control effect; nearly all actives have a fitted effect of over 65% in size
G9a inh – qHTS Assay for Inhibitors of Histone Lysine Methyltransferase G9a | Potency, µM (doses to about 102 µM), without a hit: top-dose activity, negative = inhibition, actives largely listed as inhibitors | actives 8.8% (n = 350,000) | G9a H3K9 monomethylation, AlphaScreen, 2 h | Histone-lysine N-methyltransferase EHMT2 (Homo sapiens), Q96KQ7; also: % is scaled to controls: 0 for no effect and ±100 for the full control effect; nearly all actives have a fitted effect of over 75% in size
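Step 1: enzyme (final 20 nM) with compound, 15 min RT. Step 2: substrate peptide 500 nM and SAM 20 uM, 2 h RT. Step 3: anti-H3K9me1 antibody and AlphaScreen beads, 10 min, then plate read.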
ALOX12 inh – Primary qHTS assay for inhibitors of human arachidonate 12S-lipoxygenase (ALOX12): Round 2 | Polyunsaturated fatty acid lipoxygenase ALOX12 (Homo sapiens), P18054 | purified 12hLO, xylenol orange hydroperoxide absorbance | Potency, µM (top dose mostly 108 µM), for the others: at the top dose activity change, negative = inhibition, actives largely listed as inhibitors | actives 1.1% (n = 580,000) | AID 1671190, 2021; also: % is scaled to controls: 0 for no effect and ±100 for the full control effect
Target sequence (P18054 whole entry, looked up): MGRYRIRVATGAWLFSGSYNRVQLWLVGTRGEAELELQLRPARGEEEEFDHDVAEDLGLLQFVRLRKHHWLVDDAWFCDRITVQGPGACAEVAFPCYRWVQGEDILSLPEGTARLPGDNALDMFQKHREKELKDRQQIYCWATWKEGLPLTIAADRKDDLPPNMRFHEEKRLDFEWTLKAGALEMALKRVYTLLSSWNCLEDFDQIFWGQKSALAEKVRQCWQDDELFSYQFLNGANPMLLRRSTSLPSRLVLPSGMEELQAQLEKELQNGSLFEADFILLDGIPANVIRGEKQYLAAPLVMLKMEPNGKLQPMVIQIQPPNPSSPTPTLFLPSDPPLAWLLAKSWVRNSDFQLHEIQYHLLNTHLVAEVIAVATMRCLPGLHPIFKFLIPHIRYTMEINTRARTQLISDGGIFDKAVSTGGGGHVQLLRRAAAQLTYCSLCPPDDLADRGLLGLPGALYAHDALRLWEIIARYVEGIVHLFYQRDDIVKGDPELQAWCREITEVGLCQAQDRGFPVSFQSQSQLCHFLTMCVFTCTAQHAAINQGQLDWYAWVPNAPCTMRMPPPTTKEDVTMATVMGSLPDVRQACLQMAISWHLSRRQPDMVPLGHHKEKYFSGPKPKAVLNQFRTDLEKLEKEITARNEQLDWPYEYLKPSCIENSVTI
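Purified human 12hLO (150 nM final) in 25 mM Hepes, 0.01% Triton X-100, pH 7.0 was preincubated 15 min at room temperature with compound. Then 40 uM arachidonic acid was added, 30 min. Hydroperoxide was read by Fe-XO absorbance ratio 573/405 nm.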
Numbers without * were called inactive; i = inactive; u = inconclusive; x = no result given; ! = not active in a repeat; [ ] = another dose, or the depositor's remark. Calls follow the shape of the dose curve; as a rule, active = well fitted curve in the direction sought with a large enough effect; inconclusive = small, poorly fitted or top-dose-only effect, or another doubt; inactive = no such curve, though single readings can be large; an effect the other way counts as inactive or inconclusive. Potency is read from the fitted curve at half-maximal effect.

SMILES	BAZ2B inh	HP1b chromo inh	JMJD2A Tudor	PLK1 PBD block	G9a inh	ALOX12 inh
CCOc1cc(N2CCOCC2)c(OCC)cc1NC(=O)Cc1ccc(OC)c(OC)c1	u	-10%	u	-2%	50µM*	-9%
CCOC(=O)C1CCCN(C(=O)c2cn(CC)c3ccc(S(=O)(=O)N(C)C)cc3c2=O)C1 (stereo unspecified)	-6%	51%	-17%	-5%	-17%	-24%
CCN1CCCC1CNS(=O)(=O)c1cccc(C(F)(F)F)c1 (stereo unspecified)	2%	17%	1%	-4%	45µM*	u
O=C(Nc1ccccc1F)c1cc(-c2cccs2)nc2ccccc12	x	x	x	x	x	-16%
COc1ccc(NC(=S)NNc2ccc(S(=O)(=O)Nc3ccccc3C(=O)O)cc2[N+](=O)[O-])cc1	7.1µM*	11µM*	u	8.4µM*	x	7.9µM*
CSc1ccc(Cl)c(C(=O)OCC(=O)N2CCOCC2)c1	23%	24%	-6%	-5%	-1%[59 µM]	388%
CCc1ccc(NC(=O)Nc2cccs2)cc1	u	9%	-19%	-19%	10µM*	0%
COc1cccc(-n2c(C)nc3c(cnn3-c3ccc(Cl)cc3)c2=O)c1	8%	-11%	-9%[11.4 µM]	21µM*	1%[12.7 µM]	0%[57.4 µM]
Cc1ccc([C@@H]2CC=C(C(=O)O)[C@H](c3ccc(Cl)cc3)N2S(=O)(=O)c2ccccc2C)cc1	x	15%	-25%	21µM*	x	u
S=C(c1ccc(-c2ccc(Br)cc2)o1)N1CCOCC1	28µM*	25µM*	35µM*	u	14µM*	u
CCCc1cc(=O)[nH]c2nnc(SCC(=O)NC3CCCC3)n12	9%	46%	4%	3%	18µM*	8%
CSCC[C@H](NC(=O)COc1cc2c(c3oc(=O)c(C)c(C)c13)CCC(C)(C)O2)C(=O)O	0%	3%	u	30µM*	12%	-15%
O=C(C1CCCN(c2ncnc3c2nc2n3CCCCC2)C1)N1CCN(c2ccc(Cl)cc2)CC1 (stereo unspecified)	u	-9%	u	-2%	x	-3%
OCCN(CCO)c1nc(N2CCCCC2)c2nc(N(CCO)CCO)nc(N3CCCCC3)c2n1	u	22%	-24%	12µM*	22µM*	45µM*!
COc1ccc(NC(=S)Nc2cccc3cnccc23)cc1	-37%	-19%	-33%	u	25µM*	u
COc1ccc(Nc2nc(Cl)nc(N3CCN(c4ccc(OC)cc4)CC3)n2)cc1	8.9µM*	x	x	x	u	-22%
Cc1cc(C)nc(/N=c2/ssnc2Cl)c1	x	-16%	-19%	1.1µM*	6.3µM*	8.9µM*
NC(=S)N/N=C/c1ccc(-c2ccccc2)o1	u	14%	-35%	-9%	6.3µM*	i
N#Cc1c(SCC(=O)Nc2nc3ccccc3s2)sc2c(O)cc(=O)[nH]c12	45µM*	u	8.9µM*	24µM*	u	u
NC(=O)CC(NC(=O)Cc1ccc(Br)cc1)c1ccc(NC2CCN(Cc3ccccc3)CC2)c([N+](=O)[O-])c1 (stereo unspecified)	-28%	24%	-19%	43%	u	u
C=CCn1c(=O)c2ccccc2n2c(SCC(=O)N(C)C)nnc12	-16%	38%	-3%	-6%	0%	11%
Cc1ccc(/C=C2/NC(=O)N(Cc3ccc(Br)cc3)C2=O)o1	-13%	-2%	50µM*	-8%	32µM*	45µM*
Cc1ccc(NC(=O)c2c(NC(=O)C(F)(F)F)sc3c2CCCCC3)cc1	-29%	u	u	x	u	u
O=C(CCC1CCN(C(=O)c2cncs2)CC1)Nc1ccccc1	-4%	19%	2%	-9%	x	u
O=C(Nc1ccon1)c1cc(-c2ccccc2)nc2ccccc12	11%	24%	-31%	1%	3%[59 µM]	-3%
SMILES	BAZ2B inh	HP1b chromo inh	JMJD2A Tudor	PLK1 PBD block	G9a inh	ALOX12 inh
Cc1ccc(OCCCCNC(C)c2ccccc2)c(C)c1 (stereo unspecified)	u	2%	20µM*	-10%	11µM*	4.5µM*
CCOC(=O)c1ccc(NS(=O)(=O)c2ccc3c(c2)n(C)c(=O)n3C)cc1	79µM*!	15%	-1%	-10%	38%[0.501 µM]	2%
CCc1nc2c(C#N)c(-c3ccc(Cl)cc3)ccn2n1	7%	52%	0%	-2%	13%[12.7 µM]	-8%
CCC(C)NC(=O)CC1Oc2ccc(C)cc2NC1=O (stereo unspecified)	5%	42%	-15%	-10%	45µM*	i
CCNC(=O)C1N(C(C)C)C(=O)C12CCCC2 (stereo unspecified)	x	x	x	x	x	2%
Cc1nc2ccc(N=NC3=C(O)CC(C)(C)CC3=O)cc2s1	u	-15%	u	-11%	u	-18%
Cc1cccc(C(=O)N2CCN(C(=O)c3cccc(C)c3)C(C)C2)c1 (stereo unspecified)	-4%	37%	-7%	1%	20%[59 µM]	9%
O=C(O)C1C2CCC(C2)C1C(=O)NCCc1cccc(Cl)c1 (stereo unspecified)	-13%	61%	2%	-9%	-8%	u
CCOC(=O)c1c(NC(=O)Cc2ccccc2)sc2c1CCN(C)C2	-33%	50%	-24%	1%	u	-16%
CC(C)N1CCN(Cc2cccc(-c3ccco3)c2)CC1CCO (stereo unspecified)	-31%	-12%	-18%	-15%	25µM*	4%
C=CCn1c(=O)c2ccccc2n2c(=S)[nH]nc12	-10%	-19%	7.9µM*	-6%	7.9µM*	u
O=C(COc1ccc(Br)cc1Cl)NC(=S)N1CCc2ccccc21	11%	13%	-6%	-13%	15%[59 µM]	-18%
COc1cc(=O)[nH]c(SCC(=O)Nc2nc3c(s2)CCCC3)n1	2%	-5%	32µM*	12µM*	9%[59 µM]	-26%
C=CCN1C=C2C(=O)C(C)(OC(=O)c3cccs3)C(=O)C=C2C=C1CCCC(=O)OC (stereo unspecified)	79µM*	11%	-29%	-15%	-6%[12.7 µM]	6%
CC(=O)N1N=C(c2cccc([N+](=O)[O-])c2)OC1c1ccc(Br)cc1 (stereo unspecified)	u	-11%	u	1%	45µM*	15%
O=C(C[N+]1(CC#Cc2ccccc2)CCCCC1)c1ccccc1	-13%	57%	-9%	1%	u	-6%
CC(=O)N1CCC2(CC1)C/C(=N\NC(=S)Nc1ccc(C)cc1)c1cc(O)ccc1O2	u	-23%	u	-19%	40µM*	45µM*
CCN(CC(=O)Nc1ccccc1C(F)(F)F)C(=O)/C=C/c1ccc(Cl)c([N+](=O)[O-])c1	-5%	20%	-14%	-2%	18µM*	u
